From PubChem BioAssay (EPA / NIEHS)
Where “and” joins values, the source holds several entries; their conditions need not be identical. Identical values can stand only once. Inconclusive results are not listed. Where a structure was tested more than once in an assay, its records may differ in their call. Calls of active or inactive are those of the source. The calls were made as follows, unless noted: active = hit-call score of the fitted dose curve at least 0.9, where 1 is the maximum; inactive = score below 0.9.

Tests used:
[1] = ACEA_AR_agonist_AUC_viability: ACEA Biosciences xCELLigence Real-Time Cell Analysis on Androgen Receptor Agonism for Viability (AID 2283775; active = hit-call score of the fitted dose curve at least 0.9, where 1 is the maximum)
In short: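 Viability endpoint from xCELLigence impedance in 22Rv1 prostate cells at 80 h. Eight-point series, 100 uM maximum final.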

[2] = target: Bile acid receptor (Homo sapiens) (UniProt Q96RI1); test: ATG_IR1_CIS: Attagene CIS-FACTORIAL HepG2 Assay for human Nuclear Receptor Subfamily 1 Group H Member 4 (NR1H4), IR1 submotif (AID 2282946); settings: IR1 reporter transcription, actives raise or lower the signal
Sequence of Bile acid receptor (Homo sapiens) (Q96RI1 whole entry, looked up): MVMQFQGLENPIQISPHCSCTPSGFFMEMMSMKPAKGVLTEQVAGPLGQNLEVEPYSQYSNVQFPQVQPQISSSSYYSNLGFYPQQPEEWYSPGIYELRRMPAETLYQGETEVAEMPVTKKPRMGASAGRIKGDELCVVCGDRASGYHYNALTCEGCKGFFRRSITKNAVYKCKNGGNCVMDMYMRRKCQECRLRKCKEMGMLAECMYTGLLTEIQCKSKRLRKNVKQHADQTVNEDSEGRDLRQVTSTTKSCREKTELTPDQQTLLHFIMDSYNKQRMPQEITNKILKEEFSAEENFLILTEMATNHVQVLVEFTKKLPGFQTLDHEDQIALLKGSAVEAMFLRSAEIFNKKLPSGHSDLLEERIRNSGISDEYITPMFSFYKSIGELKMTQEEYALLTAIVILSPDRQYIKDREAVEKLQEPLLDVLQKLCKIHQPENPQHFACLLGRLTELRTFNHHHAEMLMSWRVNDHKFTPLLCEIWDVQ
In short: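 HepG2 cells transiently transfected with multiplexed cis-element reporter units read endogenous transcription factor activity. After 24 h compound exposure, reporter mRNA was quantified by RT-PCR, fluorescent labelling, HpaI digestion and capillary electrophoresis; bidirectional fitting versus DMSO baseline.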

[3] = target: human Retinoid X Receptor beta (RXRb), RXRB (gene 6257) (UniProt P28702); test: ATG_RXRb_TRANS: Attagene TRANS-FACTORIAL HepG2 Assay for human Retinoid X Receptor beta (RXRb) (AID 2283013; active = hit-call score of the fitted dose curve at least 0.9, where 1 is the maximum)
Sequence of human Retinoid X Receptor beta (RXRb), RXRB (gene 6257) (P28702 whole entry, looked up, the tested form may be a part): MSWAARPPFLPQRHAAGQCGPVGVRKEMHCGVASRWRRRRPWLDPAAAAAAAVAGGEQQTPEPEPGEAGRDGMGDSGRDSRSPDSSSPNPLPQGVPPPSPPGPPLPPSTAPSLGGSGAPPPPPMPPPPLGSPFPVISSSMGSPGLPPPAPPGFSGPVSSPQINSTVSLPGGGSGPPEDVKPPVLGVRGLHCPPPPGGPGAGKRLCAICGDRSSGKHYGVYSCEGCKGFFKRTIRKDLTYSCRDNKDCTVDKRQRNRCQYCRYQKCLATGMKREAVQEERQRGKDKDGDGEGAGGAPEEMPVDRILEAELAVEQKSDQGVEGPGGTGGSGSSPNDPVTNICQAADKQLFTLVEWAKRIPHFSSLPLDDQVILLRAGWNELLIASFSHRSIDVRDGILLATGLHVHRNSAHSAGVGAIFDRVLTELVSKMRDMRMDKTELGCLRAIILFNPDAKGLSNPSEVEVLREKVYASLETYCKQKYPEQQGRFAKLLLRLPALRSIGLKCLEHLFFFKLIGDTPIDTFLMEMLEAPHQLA
In short: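 Read-out: reporter mRNA induction via RT-PCR plus capillary electrophoresis fluorescence, analysed as signal increase relative to DMSO. Cells were human HepG2, transiently transfected with GAL4-UAS reporter constructs and chimeric receptor-Gal4 fusions, dosed for 24 h.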

[4] = BSK_3C_VCAM1: BioMAP Diversity Plus: 3C Assay for Vascular cell adhesion molecule 1 (VCAM1) Biomarker Activity (AID 2282999); settings: BioMAP 3C HUVEC, VCAM1 ELISA, cytokine-stimulated; actives raise or lower the signal
In short: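 Activity fitted in both directions relative to DMSO, with ELISA measurement of the surface marker on primary HUVEC (3C) at 24 h post-treatment; parallel SRB staining (0.1% SRB, TCA-fixed, 560 nm) flagged overt cytotoxicity.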

[5] = read-out: Intercellular Adhesion Molecule 1 (ICAM1), ICAM1 (gene 3383); test: BSK_3C_ICAM1: BioMAP Diversity Plus: 3C Assay for Intercellular Adhesion Molecule 1 (ICAM1) Biomarker Activity (AID 2283003); settings: primary human endothelial cells (HUVEC); actives raise or lower the signal
In short: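 ELISA read-out of ICAM-1; HUVEC (primary human), 3C system, 24 h post-dosing; bidirectional fit vs DMSO baseline.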

[6] = BSK_3C_Proliferation: Cell Proliferation Assessment in the BioMAP Diversity Plus: 3C Assay (AID 2283006); settings: primary human endothelial cells (HUVEC);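 as to AC50: potency may reflect either rise or fall in cell number versus DMSO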
In short: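 HUVEC, sub-confluent; 48 h chemical exposure; 10% TCA fix, 0.1% SRB stain, A560 total protein. Gain or loss of signal fitted both directions vs DMSO control.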

[7] = read-out: E-selectin (Homo sapiens) (UniProt P16581); test: BSK_3C_Eselectin: BioMAP Diversity Plus: 3C Assay for Eselectin Biomarker Activity (AID 2283015); settings: primary human endothelial cells (HUVEC); actives raise or lower the signal
In short: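 Human vascular endothelium from umbilical vein is exposed to test chemicals for 24 h. E-selectin levels are read by ELISA and compared with DMSO controls.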

[8] = read-out: Matrix Metallopeptidase 1 (MMP1), MMP1 (gene 4312); test: BSK_BE3C_MMP1: BioMAP Diversity Plus: BE3C Assay for Matrix Metallopeptidase 1 (MMP1) Biomarker Activity (AID 2283024); settings: primary human bronchial epithelial cells; actives raise or lower the signal
In short: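 ELISA read-out of MMP1 in human lung bronchial epithelial primary cultures, 24 h post-dose; bidirectional curve fit vs DMSO baseline, gain or loss of signal scored.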

[9] = BSK_3C_Vis: BioMAP Diversity Plus: 3C Assay for Morphology Visualization (AID 2283025); settings: primary human endothelial cells (HUVEC);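 also: fitted both ways so gain or loss versus DMSO counts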;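 as to AC50: light microscopy image of cell morphology used as background control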
In short: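 HUVEC, 3C system; light microscopy of morphology at 24 h post-dose. Bidirectional fit vs DMSO baseline. Secondary readout, background-control function.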

[10] = BSK_BE3C_SRB: Viability Assessment in the BioMAP Diversity Plus: BE3C Assay (AID 2283028); settings: primary human bronchial epithelial cells
In short: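 Overt cytotoxicity was assessed as total protein in confluent human primary bronchial epithelial cultures 24 h after chemical addition, using 0.1% sulforhodamine B staining read at 560 nm.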

[11] = read-out: Vascular endothelial growth factor receptor 2 (Homo sapiens) (UniProt P35968); test: BSK_4H_VEGFRII: BioMAP Diversity Plus: 4H Assay for Vascular endothelial growth factor receptor 2 (VEGFR2) Biomarker Activity (AID 2283031); settings: primary human endothelial cells (HUVEC); actives raise or lower the signal
In short: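 VEGFRII levels on human vascular endothelial primary cells were determined by ELISA at 24 hours post-dosing, with gain- or loss-of-signal fitted against DMSO controls.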

[12] = read-out: Vascular cell adhesion molecule 1 (VCAM1), VCAM1 (gene 7412); test: BSK_4H_VCAM1: BioMAP Diversity Plus: 4H Assay for Vascular cell adhesion molecule 1 (VCAM1) Biomarker Activity (AID 2283033); settings: primary human endothelial cells (HUVEC); actives raise or lower the signal
In short: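 HUVEC, 24 h post-dose; VCAM-1 by ELISA. Bidirectional curve fit vs DMSO baseline. Parallel SRB total-protein stain (0.1% SRB after 10% TCA fixation, 560 nm) for cytotoxicity.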

[13] = read-out: Monocyte Chemoattractant Protein-1 (MCP1), CCL2 (gene 6347); test: BSK_LPS_MCP1: BioMAP Diversity Plus: LPS Assay for Monocyte Chemoattractant Protein-1 (MCP1) Biomarker Activity (AID 2283081); settings: primary human HUVEC with PBMC; actives raise or lower the signal;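 as to AC50: secreted MCP-1 protein quantified by ELISA in culture supernatant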
In short: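 LPS-stimulated HUVEC/PBMC co-culture; chemical, 24 h; MCP-1 by ELISA; bidirectional fit vs DMSO; cytotoxicity via SRB (0.1% stain, 10% TCA fix, 560 nm) in parallel wells.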

[14] = BSK_LPS_PGE2: BioMAP Diversity Plus: LPS Assay for Prostaglandin E2 (PGE2) Biomarker Activity (AID 2283082); settings: primary human HUVEC with PBMC; actives raise or lower the signal;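 as to AC50: secreted prostaglandin E2 measured by ELISA in LPS-stimulated co-culture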
In short: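 ELISA read-out of PGE2 from human umbilical vein endothelial cells co-cultured with peripheral blood mononuclear cells under LPS, 24 h post-dose. Gain or loss of signal scored relative to DMSO baseline.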

[15] = read-out: CD69, CD69 (gene 969); test: BSK_SAg_CD69: BioMAP Diversity Plus: SAg Assay for CD69 Biomarker Activity (AID 2283089); settings: primary human HUVEC with PBMC; actives raise or lower the signal;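 as to AC50: cell surface CD69 protein quantified by ELISA with fluorescence detection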
In short: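 ELISA, fluorescence read-out: CD69 on human umbilical vein endothelial cell + PBMC co-culture, 24 h post-dosing. Gain or loss of signal fitted bidirectionally against DMSO baseline.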

[16] = read-out: Monocyte Chemoattractant Protein-1 (MCP1), CCL2 (gene 6347); test: BSK_SAg_MCP1: BioMAP Diversity Plus: SAg Assay for Monocyte Chemoattractant Protein-1 (MCP1) Biomarker Activity (AID 2283090); settings: primary human HUVEC with PBMC; actives raise or lower the signal
In short: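 Values derive from bidirectional fitting of ELISA-measured MCP1 against DMSO controls. Readings were taken 24 h after dosing human vascular endothelial cells co-cultured with peripheral blood mononuclear cells under superantigen stimulation.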

[17] = read-out: E-selectin (Homo sapiens) (UniProt P16581); test: BSK_SAg_Eselectin: BioMAP Diversity Plus: SAg Assay for Eselectin Biomarker Activity (AID 2283091); settings: primary human HUVEC with PBMC; actives raise or lower the signal
In short: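 Primary human endothelial cells and peripheral blood mononuclear cells were co-cultured and exposed to chemical for 24 hours. E-selectin levels were then quantified by ELISA, with bidirectional curve fitting normalised to DMSO controls.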

[18] = read-out: Monokine induced gamma interferon (MIG), CXCL9 (gene 4283); test: BSK_SAg_MIG: BioMAP Diversity Plus: SAg Assay for Monokine induced gamma interferon (MIG) Biomarker Activity (AID 2283092); settings: primary human HUVEC with PBMC; actives raise or lower the signal
In short: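 ELISA readout of MIG/CXCL9; primary human umbilical vein endothelial cells co-cultured with peripheral blood mononuclear cells; 24 h post-dose; gain/loss fit vs DMSO baseline.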

[19] = BSK_SAg_Proliferation: Cell Proliferation Assessment in the BioMAP Diversity Plus: SAg Assay (AID 2283095); settings: primary human HUVEC with PBMC;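 also: relative cell number as total protein by SRB absorbance in sub-confluent culture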
In short: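 HUVEC/PBMC co-culture, 96-well. TCA-fixed (10%), 0.1% SRB stain, A560 at 96 h. Protein content used as viability readout; bidirectional fitting vs DMSO control.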

Measured: AC50

Sequence of E-selectin (Homo sapiens) (P16581 whole entry, looked up): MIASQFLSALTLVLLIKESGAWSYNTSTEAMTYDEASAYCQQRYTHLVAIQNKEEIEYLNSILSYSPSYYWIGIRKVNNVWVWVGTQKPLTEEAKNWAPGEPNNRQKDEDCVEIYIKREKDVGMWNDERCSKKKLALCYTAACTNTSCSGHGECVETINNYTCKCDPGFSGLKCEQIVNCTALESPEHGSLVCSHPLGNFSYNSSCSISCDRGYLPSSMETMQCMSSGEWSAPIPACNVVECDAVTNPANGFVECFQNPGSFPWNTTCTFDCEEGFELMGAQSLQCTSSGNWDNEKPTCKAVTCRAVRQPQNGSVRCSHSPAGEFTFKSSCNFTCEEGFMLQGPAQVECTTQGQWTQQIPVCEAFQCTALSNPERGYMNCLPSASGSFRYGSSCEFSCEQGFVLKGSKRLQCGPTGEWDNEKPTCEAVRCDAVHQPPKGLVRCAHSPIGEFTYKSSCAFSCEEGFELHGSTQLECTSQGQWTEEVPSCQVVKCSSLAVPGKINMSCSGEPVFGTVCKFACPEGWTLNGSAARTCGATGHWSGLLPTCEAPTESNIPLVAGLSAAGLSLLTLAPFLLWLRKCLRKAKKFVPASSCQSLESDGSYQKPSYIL

O=C=Nc1ccccc1
inactive: [1]

C=CC(=O)OCCCCOC(=O)C=C
active: [2] 65.8 µM
inactive: [3]

O=C(CCN1CC1)OCC(CO)(COC(=O)CCN1CC1)COC(=O)CCN1CC1
inactive: [2]

O=C1C=CC(=O)C=C1
inactive: [9] | [10] | [11] | [13] | [14] | [16] | [18]
active: [4] 13.8 µM and 20 µM | [5] 20 µM and 28.6 µM | [6] 26.2 µM and 6.35 µM | [7] 13.4 µM and 8.64 µM | [8] 5.14 µM and 4.77 µM | [9] 8.8 µM | [12] 16.1 µM and 20 µM | [13] 32.6 µM | [14] 31.7 µM | [15] 20 µM and 22.9 µM | [16] 31.4 µM | [17] 30.7 µM and 25.2 µM | [18] 35.6 µM | [19] 6.38 µM and 3.38 µM

O=[N+]([O-])O
not listed: [2] | [3] | [9]
inactive: all other assays above

CN(C)N
inactive: [1]

CNC(=O)Oc1cc(C)c(SC)c(C)c1
active: [4] 20 µM | [6] 13 µM | [3] 30.2 µM | [7] 20 µM | [12] 20 µM | [14] 11.8 µM
not listed: [1]
inactive: all other assays above

Cc1ccc(OP(=O)(Oc2ccc(C)cc2)Oc2ccc(C)cc2)cc1 (tested in a mixture with another compound)
active: [6] 7.47 µM | [8] 3.35 µM | [9] 37.5 µM | [15] 9.8 µM | [16] 20 µM | [17] 20 µM | [19] 9.42 µM
not listed: [1] | [2] | [3]
inactive: all other assays above
